For assay [1], the target named is Glutathione peroxidase 1 (Homo sapiens) (UniProt P07203). As to the kind of experiment: Primary qHTS Assay for Inhibitors of Recombinant Selenoprotein Glutathione Peroxidase 1 (GPX1) (AID 1845191). Further: nearly all actives have a fitted effect of over 65% in size. A digest of the protocol:
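Recombinant GPX1 (10 nM final) was preincubated with compound for 30 min at room temperature, then reacted with 1 mM GSH, 0.5 mM CHP, 0.5 mM NADPH and 100 nM glutathione reductase; NADPH fluorescence (340/450 nm) was read at 0 and 15 min.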

The target in assay [2] is Phospholipid hydroperoxide glutathione peroxidase GPX4 (Homo sapiens) (UniProt P36969). As to the kind of experiment: Primary qHTS Assay for Inhibitors of Recombinant Selenoprotein Glutathione Peroxidase 4 (GPX4) (AID 1845192). Further: nearly all actives have a fitted effect of over 65% in size. A digest of the protocol: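 GR-coupled readout: 100 nM GR, 1 mM GSH, 0.5 mM NADPH; NADPH fluorescence (ex 340/em 450 nm) read at t=0 and after 15 min RT. GPX4 200 nM, preincubated 30 min with compound; substrate 0.5 mM CHP.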
Phospholipid hydroperoxide glutathione peroxidase GPX4 (Homo sapiens), sequence (P36969 whole entry, looked up): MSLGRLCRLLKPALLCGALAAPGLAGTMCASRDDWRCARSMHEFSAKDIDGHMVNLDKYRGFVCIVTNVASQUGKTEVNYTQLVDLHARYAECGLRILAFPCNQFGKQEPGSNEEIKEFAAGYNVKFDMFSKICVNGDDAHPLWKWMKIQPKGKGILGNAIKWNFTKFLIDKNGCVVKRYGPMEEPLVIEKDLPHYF
(In general: In qHTS, concentration-response curves come from the screen itself.)

Assay [3] addresses Luciferin 4-monooxygenase (Photinus pyralis) (UniProt P08659). As to the kind of experiment: Primary firefly luciferase (FLuc) qHTS assay for identification of artifact compounds. (AID 1845220). Further: nearly all actives have a fitted effect of over 60% in size. Further: potency means the concentration at half of the fitted maximal effect. A digest of the protocol:
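In this counter-screen for luciferase artifacts, test compounds met substrate (10 uM each luciferin and ATP) before 10 nM enzyme started the reaction. Light output was measured 5 min later.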

Assay [4] deals with Nanoluciferase (engineered Oplophorus gracilirostris luciferase). Put plainly: Primary Nanoluciferase (NLuc) qHTS assay for identification of artifact compounds. (AID 1845222).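 Further: NLuc secreted into diluted conditioned medium of S16 cells; series mostly up to about 54 µM.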 A digest of the protocol:
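Using secreted nanoluciferase in S16 culture medium (0.22 um filtered, 1:55 dilution), compounds were preincubated 15 min at RT. Signal was generated with Nano-Glo reagent (1:100) over 5 min.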

Assay [5] in a line: Primary redox qHTS assay for identification of artifact compounds. (AID 1845223). A digest of the protocol:
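Amplex Red (25 uM) and HRP (250 mU/mL) in HBSS, with compounds for 15 min, then 250 uM DTT for 30 min, room temperature, dark. Fluorescence 525/598 nm read; normalized to DMSO and 10 uM DA3003; Hill fit.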

A short description of assay [6]: Quantitative High-Throughput drug screen in 47 multiple myeloma cell lines against the NCATS MIPE library collection: FR4_PLB cell viability assay (AID 1918924; further: nearly all actives have a fitted effect of over 35% in size; further: potency means the concentration at half of the fitted maximal effect). A digest of the protocol: (§1)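 CellTiter-Glo luminescence (ATP) after 48 h compound exposure, 37C/5% CO2; 500 cells/well; MIPE 4.0 approved/investigational drugs pinned in; DMSO = 100%, media only = 0% viability.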

Assay [7] is described as follows: Quantitative High-Throughput drug screen in 47 multiple myeloma cell lines against the NCATS MIPE library collection: Delta47_JCRB cell viability assay (AID 1918925; further: potency means the concentration at half of the fitted maximal effect; nearly all actives have a fitted effect of over 45% in size). A digest of the protocol: (§2)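 Viability readout: CellTiter-Glo luminescence following 5 min room-temperature incubation with reagent. Prior exposure: 48 h, 37C, humidified 5% CO2, 500 cells per well.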

Assay [8] in a line: Quantitative High-Throughput drug screen in 47 multiple myeloma cell lines against the NCATS MIPE library collection: EJM_DSMZ cell viability assay (AID 1918926; further: nearly all actives have a fitted effect of over 30% in size; further: potency means the concentration at half of the fitted maximal effect). A digest of the protocol:
as §2

Assay [9] in a line: Quantitative High-Throughput drug screen in 47 multiple myeloma cell lines against the NCATS MIPE library collection: ARP1_JJKsccF8 cell viability assay (AID 1918928; further: nearly all actives have a fitted effect of over 40% in size; further: potency means the concentration at half of the fitted maximal effect). A digest of the protocol: (§3)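 Myeloma cells, 500 per well, were exposed to MIPE 4.0 drugs by pin transfer for 48 h at 37 °C, 5% CO2. Viability was read as ATP luminescence with CellTiter-Glo, normalised to DMSO-only (100%) and medium-only (0%) wells.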

Assay [10] in a line: Primary fluorescence-based thiol-reactive (MSTI) qHTS assay for identification of artifact compounds. (AID 1845221).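 Further: series mostly up to about 54 µM; thiol-reactive compounds lower the probe fluorescence signal; nearly all actives have a fitted effect of over 65% in size.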 A digest of the protocol: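 qHTS titration of compound; 4 uM MSTI, PBS pH 7.4, 2% DMSO; 1 h RT, dark; fluorescence 525/598 nm; normalized to Acetyl-MSTI and MSTI; 4-parameter Hill fit.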
Assay [11] is described as follows: Quantitative High-Throughput drug screen in 47 multiple myeloma cell lines against the NCATS MIPE library collection: KMM1_JCRB cell viability assay (AID 1918960). Further: nearly all actives have a fitted effect of over 30% in size. Further: potency means the concentration at half of the fitted maximal effect. A digest of the protocol: as §3
Assay [12] in a line: NCATS anti-infectives library activity on the primary C. elegans qHTS viability assay (AID 1745855; calls by dose curve; further: potency means the concentration at half of the fitted maximal effect). A digest of the protocol:
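Viability is taken from GFP fluorescence of PE254-GFP-FLuc C. elegans imaged by laser cytometry over 7 days. Ten L1 worms per well grow at 21 °C on TOP10 E. coli capsules with titrated compound; levamisole marks toxicity.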

A short description of assay [13]: Quantitative High-Throughput drug screen in 47 multiple myeloma cell lines against the NCATS MIPE library collection: AMO1_DSMZ cell viability assay (AID 1918927; further: nearly all actives have a fitted effect of over 30% in size; further: potency means the concentration at half of the fitted maximal effect). A digest of the protocol:
as §2

Assay [14] is described as follows: Quantitative High-Throughput drug screen in 47 multiple myeloma cell lines against the NCATS MIPE library collection: ARD_JJKsccE7 cell viability assay (AID 1918929; further: potency means the concentration at half of the fitted maximal effect). A digest of the protocol:
as §2

A short description of assay [15]: Quantitative High-Throughput drug screen in 47 multiple myeloma cell lines against the NCATS MIPE library collection: Karpas620_DSMZ cell viability assay (AID 1918959). Further: nearly all actives have a fitted effect of over 30% in size. Further: potency means the concentration at half of the fitted maximal effect. A digest of the protocol: as §1

Results filed as inconclusive are left out. The source made the active and inactive calls. Unless noted, the call rests on the fitted dose curve; in most records, active means well fitted curve in the direction sought with a large enough effect; inconclusive means small, poorly fitted or top-dose-only effect, or another doubt; inactive means no such curve, though single readings can be large; an effect the other way counts as inactive or inconclusive.

Glutathione peroxidase 1 (Homo sapiens), sequence (P07203 whole entry, looked up): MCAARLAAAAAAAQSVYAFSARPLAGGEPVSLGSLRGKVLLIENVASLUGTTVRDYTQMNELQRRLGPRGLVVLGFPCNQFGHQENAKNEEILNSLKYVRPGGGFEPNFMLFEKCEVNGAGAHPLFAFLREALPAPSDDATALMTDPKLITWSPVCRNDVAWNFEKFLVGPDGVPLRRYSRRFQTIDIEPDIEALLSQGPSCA

As for `CN1CCc2c(c3ccccc3n2Cc2ccc(C(=O)NO)cc2)C1`, the Potency entry in assay [1], in [2], in [3] and in [5] was “inactive” throughout. For the same compound, in [4], the outcome was inactive. Moreover, the Potency in [6], in assay [7], in [8] and in assay [9] was 18.7 µM (active) in each case.

Consider `CS(=O)(=O)N1CCc2c(-c3cnc(N)nc3)nc(N3CCOCC3)nc21`, for which the Potency result in [1], in assay [2], in [3], in assay [10] and in assay [5] was “inactive” each time. Also, the outcome in [4] was inactive. Besides, the Potency is 0.59 µM (active) in assay [6]; 0.148 µM (active) in assay [7]; 2.09 µM (active) in assay [8]; 0.0418 µM (active) in assay [9]; 66.2 nM (active) in assay [11].

In the case of `C[C@H](NC(=O)[C@@H](O)c1cc(F)cc(F)c1)C(=O)N[C@@H]1C(=O)N(C)c2ccccc2-c2ccccc21`, the Potency in assay [12] was 365 nM (active). In addition, the Potency entry in [2], in assay [6], in assay [8], in [13], in assay [9] and in [14] was “inactive” throughout. The Potency entry in assay [15] and in assay [11] was “inactive” throughout.

In the case of `Oc1cc(-c2nc(-c3ccccc3)[nH]c2-c2ccncc2)ccc1Cl`, the Potency entry in assay [1], in assay [2], in [3], in assay [10] and in assay [5] was “inactive” each time. The outcome in assay [4] was inactive. The Potency in assay [7] is 4.69 µM (active); in [8], 18.7 µM (active); in assay [13] it was 5.26 µM (active); in assay [9], 14.8 µM (active); in assay [14], 5.9 µM (active); in assay [15], 5.9 µM (active). In [11], the Potency is 1870 nM (active).

In the case of `O=C(Nc1cc2cc[nH]c2cn1)c1ccccc1`, the Potency result in assay [1], in assay [2], in assay [10] and in [5] was “inactive” in each case. The Potency in [3] is 2.39 µM (active); in assay [6], 14.8 µM (active); in assay [7] it was 9.35 µM (active); in [8] it was 8.33 µM (active); in assay [13] it was 10.5 µM (active); in assay [14], 10.5 µM (active). Further, in [15], the Potency was 4.69 µM (active). The compound was called inactive in assay [4].

As to `CCCCOc1ccc(C(=O)Nc2ccc(F)cc2F)cc1`, the Potency result in assay [1], in [2], in assay [3], in [10], in assay [5] and in assay [8] was “inactive” throughout. Further, the Potency result in assay [9], in assay [14], in assay [15] and in [11] was “inactive” in each case. Besides, the result in [4] was inactive.

As for `Nc1ccn(C2CO[C@H](CO)O2)c(=O)n1` (some centres not stated), the Potency result in assay [1], in assay [2], in [3], in assay [10], in assay [5] and in assay [6] was “inactive” each time. Also, the Potency result in assay [8], in assay [13], in assay [14], in [15] and in assay [11] was “inactive” throughout. For the same compound, in assay [4], the compound was classed as inactive.

For the origin of these results see PubChem BioAssay (NCATS).
